# Screens deposited in PubChem BioAssay by National Center for Advancing Translational Sciences (NCATS).
# FBPA coupling cs: counter-screen for Giardia aldolase inhibitors: coupling enzyme system | coupling enzyme system counterscreen, AmpLite Red fluorescence | activity change, negative = inhibition, % at 58.2 µM, hits read low | 0.67% of 290,000 active; in the data active = activity change below about -30%
#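 Final compound at 57.5 uM, incubated 10 min at RT with coupling enzyme reagent (glyceraldehyde-3-phosphate), then 20 min with substrate and AmpLite Red detection. Fluorescence read at 525/598 nm; tests interference with the coupling assay, not aldolase inhibition.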
# PI4K2A block: blocks human PI4K2A kinase activity. 0.13% of 420,000 active. Q9BTU6. activity change, negative = inhibition, % at 76.9 µM. AID 1346378. purified PI4K2A, ADP-Glo luminescence, 1 h; hits give low values; in the data active = activity change below about -50%; inconclusive = mostly about -30% to -49%;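 also: -100% = wells without enzyme as full effect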
# Target sequence (Q9BTU6 whole entry, looked up): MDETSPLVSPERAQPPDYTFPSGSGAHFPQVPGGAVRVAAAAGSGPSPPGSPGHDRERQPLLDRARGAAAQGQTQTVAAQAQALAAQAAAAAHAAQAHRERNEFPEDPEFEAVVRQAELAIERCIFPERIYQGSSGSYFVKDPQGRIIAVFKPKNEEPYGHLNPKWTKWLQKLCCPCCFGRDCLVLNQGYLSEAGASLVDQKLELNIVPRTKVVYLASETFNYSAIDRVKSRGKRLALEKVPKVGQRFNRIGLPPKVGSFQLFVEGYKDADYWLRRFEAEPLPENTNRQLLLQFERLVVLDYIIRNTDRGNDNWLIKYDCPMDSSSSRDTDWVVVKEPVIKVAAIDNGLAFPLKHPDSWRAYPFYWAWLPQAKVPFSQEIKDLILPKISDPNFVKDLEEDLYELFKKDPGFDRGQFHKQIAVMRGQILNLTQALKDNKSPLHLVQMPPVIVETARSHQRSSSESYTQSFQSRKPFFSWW
#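 In this quantitative HTS, ADP production by PI4K2A was quantified luminescently after 1 h at ambient temperature; 100 microM adenosine served as plate-quality control.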
# GALK inh: blocks human galactokinase activity | Potency, µM (doses to about 57.5 µM), for the others: at the highest dose activity change, negative = inhibition, actives largely listed as inhibitors | 0.007% of 270,000 active | Purified GALK, Kinase-Glo residual ATP luminescence | AID 1868; also: potency is read from the fitted curve at half-maximal effect
#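 ATP-depletion format; final 35 uM ATP, 100 uM D-galactose, 5 nM enzyme; pH 8.0 HEPES/Mg2+ buffer; 60 min RT; luminescence read 10 min after detection reagent.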
# Eya2 inh: blocks the phosphatase activity of human Eya2; Potency, µM (highest dose often 76.9 µM), without a hit: at the highest dose activity, negative = inhibition, most hits filed as inhibitors; recombinant Eya2, OMFP fluorescence dephosphorylation (OMFP is methylfluorescein phosphate); O00167; 0.006% of 330,000 active; also: potency is read from the fitted curve at half-maximal effect
#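 Eya2 protein (added as 0.2 uM solution) was preincubated with compound for 10 min at ambient temperature in 50 mM HEPES pH 7.5, 50 mM NaCl, 5 uM MgCl2, 0.05% BSA, 1 mM DTT. OMFP (added at 50 uM) then reacted 10 min; fluorescence read at 485/525 nm.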
# USP2a inh: blocks human ubiquitin-specific protease USP2a; Potency, µM (series often up to 38.3 µM), without a hit: at the top dose activity change, negative = inhibition, usual class: inhibitors; 0.01% of 330,000 active; USP2 core, Ub-CHOP2 coupled fluorogenic reporter, 485/531; O75604; AID 463254;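 also: potency is read from the fitted curve at half-maximal effect; plate controls were DMSO wells for no effect and full inhibition by NEM control for full effect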
#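 Cell-free coupled assay: 10nM USP2 core preincubated 30min RT with compound in Tris-HCl pH 8.0/CaCl2/CHAPS buffer, then 25nM Ub-CHOP2 and 25nM reporter substrate; fluorescence (Ex 485/Em 531) read after 60min RT, normalized to NEM inhibition, concentration-response curves fitted.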
# USP1 inh: inhibitors of human USP1/UAF1 deubiquitinase; recombinant USP1/UAF1, Ub-Rhodamine cleavage fluorescence; 0.23% of 390,000 active; AID 743255; Potency, µM (top dose mostly 57.1 µM), without a hit: at the top dose activity change, negative = inhibition, most hits filed as inhibitors; O94782; also: potency is read from the fitted curve at half-maximal effect; nearly all actives have a fitted effect of over 60% in size
#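 Step one: compound is pinned into 1nM USP1/UAF1 in HEPES pH 7.8 buffer with TCEP. Step two: 15 min room-temperature incubation. Step three: Ub-Rho (150nM final) starts cleavage, tracked by fluorescence over six one-minute reads.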
# Starred values were filed as active, the others as inactive; i = inactive; ? = inconclusive; / = not tested or not shown. An excerpt weighted towards active compounds, which were near 0.71% of everything screened. Unless noted, calls follow the shape of the dose curve; as a rule, active = well fitted curve in the direction sought with a large enough effect; inconclusive = small, poorly fitted or top-dose-only effect, or another doubt; inactive = no such curve, though single readings can be large; an effect the other way counts as inactive or inconclusive. Unless noted, % is scaled to controls: 0 for no effect and ±100 for the full control effect.
SMILES,FBPA coupling cs,PI4K2A block,GALK inh,Eya2 inh,USP2a inh,USP1 inh
COC(=O)c1ccc(NC(C)=O)cc1OC,/,1,/,/,/,/
O=C1c2ccccc2C(=O)c2[nH]c(=O)[nH]c21,-20,-22,-3%,-6%,1%,28µM*
COc1ccccc1CNC(=O)COC(=O)c1cc(-c2ccco2)nc2ccccc12,3,-53*,1%,5%,-1%,?
CCCCCCCCCCCCCCCC(=O)NCC(=O)O,3,/,/,/,/,/
CCCc1ccc(/C=C2\C(=O)c3ccccc3C(O)=C2C(=O)OCC)cc1,-37*,/,-3%,-27%,1%,/
CCCCCC/C=C/c1ccc(OC)c(C2C3C=CCC(C)C3C(=O)N2Cc2ccccc2)c1 (centres undefined),1,/,/,/,/,/
Cc1nc2n(c(=O)c1CCN1CCC(c3noc4cc(F)ccc34)CC1)CCC[C@H]2O,/,i,/,/,/,/
Nn1cnnc1N/N=C\c1ccc(-c2ccccc2[N+](=O)[O-])o1,-49*,-22,0%,0%,-6%,?
COc1ccc(OC2C=CC(c3ccccc3)OC2CO)c(C(C)=O)c1 (centres undefined),-5,/,/,/,/,/
COc1cc(OC)c(OC)cc1/C=C1\Oc2cc(OCC(=O)N3Cc4ccccc4C[C@H]3C(=O)O)ccc2C1=O,2,-1,/,?,11%,14µM*
Cc1cc(O)c(C(C)C)cc1N=Cc1ccccc1O,-51*,-6,-2%,10%,-1%,?
Cc1cc(SCC(=O)N/N=C/c2ccc(O)c(O)c2O)c(C)cc1Br,-32*,-2,0%,-10%,-22%,-26%
O=C(O)c1ccc(OCCN2CCCCC2)cc1,/,-2,/,/,/,/
C=CC(C1=CC(=O)C(OC)=CC1=O)c1ccccc1 (centres undefined),-53*,/,/,/,/,/
O=[N+]([O-])c1ccc(Nc2ccccc2)c2nonc12,-1,-8,/,-4%,2%,?
Cc1c(C)c2c(c(C)c1OC(=O)CCC(=O)OCCO)CC[C@@](C)(CCC[C@H](C)CCC[C@H](C)CCCC(C)C)O2,/,-4,/,/,/,/
C=CC(C1=CC(=O)C(OC)=C(OC)C1=O)c1ccccc1 (centres undefined),-80*,/,/,/,/,/
COC(=O)C1C2C=CC3(CN(CC4CCCO4)C(=O)C13)O2 (centres undefined),-79*,-5,1%,14%,1%,-13%
CCCCCCCCCCCCOCCO,/,1,/,/,/,/
CCn1c(CCC(N)=O)nnc1SCC(=O)c1cc(C)n(C2CC2)c1C,/,-53*,/,3%,5%,-22%
Fc1ccc(NC(=S)Nc2cccc3ccccc23)cc1F,-2,4,6%,-22%,-1%,-27%
CCOC(=O)CCN1C(=O)[C@H]2[C@H]3[C@H](O)[C@H](O)C/C(=N/O[C@@H]4O[C@@H](COC(C)=O)[C@@H](OC(C)=O)[C@@H](OC(C)=O)[C@H]4OC(C)=O)[C@@H]3CC[C@@H]2C1=O,2,/,/,/,/,/
N#Cc1cc(C(=O)c2ccccc2O)cn(-c2nccs2)c1=O,10,-11,-9%,?,?,28µM*
S=C(Nc1cccnc1)Nc1cccc2cnccc12,-37*,-16,-2%,9%,0%,?
CC1(C)Oc2cc(N)c([N+](=O)[O-])cc2O1,1,0,6%,0%,3%,-3%
SMILES,FBPA coupling cs,PI4K2A block,GALK inh,Eya2 inh,USP2a inh,USP1 inh
Oc1ccc(C=Nc2cccc3ncccc23)c(O)c1,-37*,2,3%,-2%,-1%,-9%
C[C@]12CCC(=O)C=C1[C@@H]1C[C@@H]1[C@H]1[C@@H]3[C@@H]4C[C@@H]4[C@@]4(CCC(=O)O4)[C@@]3(C)CC[C@@H]12,/,0,/,/,/,/
COc1cc(CNc2ccc3[nH]c(=O)[nH]c3c2)ccc1OCC(=O)NC(C)(C)C,-30*,-18,-5%,-15%,0%,-6%
O=c1[nH]c(Nc2ccccc2)cc2cc(Br)ccc12,/,?,/,/,/,1.1µM*
CCN(CC)c1ccc2cc(C=O)c(=O)oc2c1,0,3,-2%,/,/,16µM*
COc1ccc(/C=C/C(=O)NNc2cc(=O)n(C)c(=O)n2C)cc1OC,-31*,0,-1%,-27%,7%,-21%
CCOc1cc(C2C(C(=O)N3CCOCC3)=C(C)NC3=C2C(=O)CCC3)ccc1O (centres undefined),-4,-1,-3%,14%,3%,-3%
CCOc1cc(N2CCOCC2)c(OCC)cc1NC(=O)Cc1ccc(OC)c(OC)c1,-41*,-3,-1%,10%,-2%,-15%
COc1ccccc1Nc1c2c(nc3ccc(NC(=O)c4ccc(N(C)C)cc4)cc13)CCCC2,/,1,/,/,/,-24%
CN(CCO)c1nc(N)c2c(N)nc3c(c2c1C#N)CC(=O)N3C1CCCC1,-38*,/,-2%,-2%,2%,/
CCOc1cc(CNc2ccc(N3CCCCC3)cc2)cc(Br)c1OCC(=O)NC(C)(C)C,1,0,4%,-14%,3%,-19%
CCCCNc1ccc(C(=O)OCCN(CC)CC)cc1,/,-9,/,/,/,/
Oc1ccc(OCc2ccccc2)cc1,2,0,/,/,/,/
Cc1ccc(S(=O)(=O)NC2=C(N3CCN(c4ccccc4F)CC3)C(=O)c3ccccc3C2=O)cc1,-27,-2,5%,0%,-3%,-18%
O=c1ccc2c(-c3ccccc3)c3ccc(O)cc3oc-2c1,-13,-11,-2%,?,?,3.5µM*
Cc1ccc(C(C)OC(=O)C2(C)CCC(C(=O)O)C2(C)C)cc1 (centres undefined),/,-1,/,/,/,/
CC(=O)OC[C@H]1O[C@@H](OC(C)=O)[C@H](OC(C)=O)[C@@H]1OC(C)=O,/,-2,/,/,/,/
CCOc1ccc(-c2ccc(SCC(=O)Nc3nnc(CC)s3)nn2)cc1,6,-2,6%,-3%,-1%,-12%
NNC(=O)c1oc2nc(-c3ccco3)cc(-c3ccco3)c2c1N,-2,-57*,2%,7%,2%,6%
CCOc1cc(CNc2ccc(N3CCCC3)cc2)cc(Cl)c1OC,-22,-9,/,6%,1%,28µM*
O=S(=O)(Nc1ccccc1O)c1cccc2cccnc12,-17,3,-3%,-1%,1%,-20%
Oc1ccc(NCc2ccc(OCc3ccccc3Cl)cc2)cc1,/,?,/,/,/,32µM*
